Measured values taken from PubChem BioAssay AID1851 (National Center for Advancing Translational Sciences (NCATS), 2009).
Values joined by “and” are separate entries in the source; they are usually repeats but may differ in a detail not shown here. Equal entries are not always repeated. Out of some 16,000 compounds screened, about 2,600 (16%) were called active. Inconclusive results (about 20%) are left out. Many of the other results were omitted from the sample, so actives are more common in it than they were. A number with no mark means an inactive call. Calls come from the whole dose curve; as a rule, active = well fitted curve in the direction sought with a large enough effect; inconclusive = small, poorly fitted or top-dose-only effect, or effect the other way; inactive = no such curve, though single readings can be large or run the other way.
% is set by controls: 0 for no effect and ±100 for the full control effect.

The compounds below were run against Cytochrome P450 2D6 (Homo sapiens) (UniProt P10635) (assay: Cytochrome panel assay with activity outcomes). Conditions: recombinant CYP, pro-luciferin dealkylation, luminescence, p450-cyp2d6; series mostly up to 57.1 µM; activity, negative = inhibition: at the top concentration.
Sequence of Cytochrome P450 2D6 (Homo sapiens) (P10635 whole entry, looked up): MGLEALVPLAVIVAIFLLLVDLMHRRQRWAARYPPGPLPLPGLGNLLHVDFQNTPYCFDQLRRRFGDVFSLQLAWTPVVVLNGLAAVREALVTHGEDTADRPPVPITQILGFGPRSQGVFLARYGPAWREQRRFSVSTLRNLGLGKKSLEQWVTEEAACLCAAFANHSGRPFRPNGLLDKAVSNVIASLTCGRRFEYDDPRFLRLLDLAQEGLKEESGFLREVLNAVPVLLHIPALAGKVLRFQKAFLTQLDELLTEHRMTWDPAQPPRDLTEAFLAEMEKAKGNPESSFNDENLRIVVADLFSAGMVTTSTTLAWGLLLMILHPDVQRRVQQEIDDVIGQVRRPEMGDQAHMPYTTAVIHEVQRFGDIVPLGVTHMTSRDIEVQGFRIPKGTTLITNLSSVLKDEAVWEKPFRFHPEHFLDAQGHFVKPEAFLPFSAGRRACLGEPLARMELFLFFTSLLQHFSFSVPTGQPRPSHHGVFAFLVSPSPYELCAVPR
NC[C@@H](O)CSP(=O)(O)O was tested, and the “activity, negative = inhibition” value was 3.14% [at 11.4 µM]. For CN1[C@@H](CC(=O)c2ccccc2)CCC[C@@H]1C[C@@H](O)c1ccccc1, the AC50 was 0.0794 µM (active). With CC1=C(C)[N+](=O)C2(O)CCCCC2(C)N1[O-] (stereo unspecified) the “activity, negative = inhibition” value was 18.1%. For Cn1ccnc1, the “activity, negative = inhibition” value was 7.17%. Cc1cccc(N2C(=O)NC(=O)/C(=C\c3cnn(-c4ccccc4)c3)C2=O)c1 was tested, and the “activity, negative = inhibition” value was 2.27%. Cc1nnc2ccc(-c3cccc(C(F)(F)F)c3)nn12 was tested, and the AC50 was “inactive”. For CC(=O)[C@@H]1CC[C@@H]2[C@@H]3CC=C4C[C@H](OS(=O)(=O)O)CC[C@@]4(C)[C@H]3CC[C@]21C, the “activity, negative = inhibition” value was -8.1%. CCOC(=O)N(c1ccccc1)P1(=S)OCCO1 was tested, and the “activity, negative = inhibition” value was 4.06%. In the case of CCCC[N+]12CCC(CC1)C(C(=O)c1cccs1)C2 (stereo unspecified), the AC50 is reported as 0.282 µM (active). For N#CCCCC[N+]12CN3CN(CN(C3)C1)C2, the activity, negative = inhibition was 1.51% [at 11.4 µM]. In the case of COc1ccc(C2SCC(=O)Nc3c2c(C)nn3-c2ccccc2)cc1OC (stereo unspecified), the “activity, negative = inhibition” value is reported as 1.57%. With Cn1c(O)c(C(c2ccccn2)c2c(O)n(C)c(=S)n(C)c2=O)c(=O)n(C)c1=S the “activity, negative = inhibition” value was 16.6%. For O=C1CS[C@@H](c2ccccc2Cl)c2cc(Cl)ccc2N1, the “activity, negative = inhibition” value was -15.3%. [N-]=[N+]=CC(=O)CC[C@H](N)C(=O)O was tested, and the activity, negative = inhibition was -11.2% [at 11.4 µM]. In the case of C[C@@H](Cc1ccc(OCC(=O)O)cc1)NC[C@H](O)c1cccc(Cl)c1, the AC50 is reported as 25.1 µM (active). With C=C[C@H]1CN2CC[C@@H]1C[C@H]2[C@@H](O)c1ccnc2ccccc12 the AC50 was 3.16 µM (active) and 501 nM (active). With COc1ccn(C)c(=O)c1C#N the AC50 was “inactive”. With CCN(CC)C(=O)N[C@H]1C[C@H]2c3cccc4[nH]cc(c34)C[C@@H]2N(C)C1 the AC50 was 0.0398 µM (active). For CCNC(=O)[C@@H]1O[C@@H](n2cnc3c(N)ncnc32)[C@@H](O)[C@H]1O, the “activity, negative = inhibition” value was -3.38%. For NC(N)=NCCN=C(N)N, the activity, negative = inhibition was -4.24% [at 11.4 µM]. In the case of N[C@H](C(=O)O)c1cc(=O)[nH]o1, the “activity, negative = inhibition” value is reported as 12.8%. C=CCN1CCC2(C)c3cc(O)ccc3C[C@H]1[C@H]2C was tested, and the AC50 was 7.94 µM (active) and 25.1 µM (active) and 631 nM (active). With CCOC(=O)c1ncn2c1[C@H]1CCCN1C(=O)c1cc(OC)ccc1-2 the “activity, negative = inhibition” value was -2.39%. With CNC[C@H](O)c1ccc(OC(=O)C(C)(C)C)c(OC(=O)C(C)(C)C)c1 the activity, negative = inhibition was -6.95% [at 25.6 µM]. With N[C@H](CP(=O)(O)O)C(=O)O the “activity, negative = inhibition” value was -6.71%. COc1ccc(C[C@H]2NC[C@H](O)[C@@H]2OC(C)=O)cc1 was tested, and the AC50 was 7.94 µM (active). COc1ccc(-n2nc(C(F)(F)F)cc2-c2ccc(Cl)cc2)cc1 was tested, and the “activity, negative = inhibition” value was 0.773%. For Clc1ccc(C(c2ccc(Cl)cc2)n2cc[n+](C[C@@H](OCc3ccc(Cl)cc3Cl)c3ccc(Cl)cc3Cl)c2)cc1, the AC50 was 0.0398 µM (active). With CC[N+](CC)(CC)CCOc1cccc(OCC[N+](CC)(CC)CC)c1OCC[N+](CC)(CC)CC the “activity, negative = inhibition” value was 2.95%. O[C@@H](c1cc(-c2ccccc2)nc2c1ccc1ccccc12)[C@@H]1CCCCN1 was tested, and the AC50 was 3.16 µM (active). With COc1cc2c(cc1OC)[C@@]13CCN4CC5=CCO[C@H](CC(=O)O)[C@@H]([C@H]1N2)[C@H]5C[C@H]43 the activity, negative = inhibition was -8.05% [at 11.4 µM]. In the case of O=C(O)CC[N+](=O)[O-], the “activity, negative = inhibition” value is reported as 7.9%. With O=C(Nc1ccccc1)N1CC[C@@]2(CCCN(C(=O)Oc3ccccc3)C2)C1 the “activity, negative = inhibition” value was -0.759%. For CCCC(CCC)C(=O)O, the “activity, negative = inhibition” value was -0.976%. For O=C1c2ccccc2-c2cc([N+](=O)[O-])c([N+](=O)[O-])cc21, the AC50 was 3.16 µM (active). In the case of CC(=O)OCC1=C(C(=O)[O-])N2C(=O)[C@@H](NC(=O)CCC[C@@H](N)C(=O)[O-])[C@@H]2SC1.[Zn+2], the “activity, negative = inhibition” value is reported as 1.63%. For O=c1ccc2[nH]cc(C3=CCNCC3)c2[nH]1, the AC50 was 2.51 µM (active). Cc1noc(C)c1C(=O)N1CCC2(CCCN(CC(C)C)C2)CC1 was tested, and the AC50 was 12.6 µM (active). In the case of CCNC(=O)[C@@H]1O[C@@H](n2cnc3c(N)ncnc32)[C@H](O)[C@H]1O, the AC50 is reported as “inactive”. For O=C(O)[C@H]1[C@H](C(=O)O)[C@H]2CC[C@@H]1O2, the “activity, negative = inhibition” value was 2.98%. With CN(C)CCC(=O)[C@@]1(O)CC[C@H]2[C@H]3CC=C4C[C@@H](O)CC[C@]4(C)[C@H]3CC[C@]21C the “activity, negative = inhibition” value was -9.11% [at 11.4 µM]. c1cc(C2N3CCCN2CC3)ccn1 (stereo unspecified) gave an activity, negative = inhibition of 15.8% [at 11.4 µM]. In the case of COc1ccc2[nH]cc(CCN)c2c1, the AC50 is reported as “inactive”. Work on O=P(O)(O)c1ccccc1 (tested in a mixture with another compound) yielded an activity, negative = inhibition of 15.2% [at 11.4 µM]. C[C@H]1CC[C@@]2(NC1)O[C@@H]1C[C@H]3[C@@H]4CC[C@@H]5C[C@@H](O)CC[C@@]5(C)[C@@H]4CC[C@]3(C)[C@@H]1[C@@H]2C gave an activity, negative = inhibition of -1.98% [at 25.6 µM]. For CC[C@]1([C@H]2O[C@@H]([C@@H]3O[C@](O)(CO)[C@@H](C)C[C@H]3C)C[C@H]2C)CC[C@@H]([C@]2(C)CC[C@@]3(C[C@@H](O)[C@@H](C)[C@@H]([C@H](C)[C@H](OC)[C@H](C)C(=O)O)O3)O2)O1, the “activity, negative = inhibition” value was 1.92% [at 25.6 µM]. With CCCn1c(C)c(C(=O)c2ccc3ccccc3c2)c2ccccc21 the “activity, negative = inhibition” value was -5.36%. With CCN1CCC[C@@H](OC(=O)C(c2ccccc2)c2ccccc2)C1 the AC50 was 1.58 µM (active). C[Se]C[C@@H](N)C(=O)O was tested, and the “activity, negative = inhibition” value was 15.1%. For N[C@H](Cn1ccc(=O)[nH]c1=O)C(=O)O, the AC50 was 3.98 µM (active). With CCCN(CCC)CCc1c[nH]c2ccc(C(N)=O)cc12 the AC50 was 39.8 µM (active). In the case of CN1C(=O)C(=Cc2ccc(N3CCCCC3)o2)C(=O)N(C)C1=S, the “activity, negative = inhibition” value is reported as 1.93%. With CNCCc1cnc[nH]1 the “activity, negative = inhibition” value was -9.55%. With O=C(O)CP(=O)(O)c1ccc(Cl)cc1 the “activity, negative = inhibition” value was 9.45%. For Oc1ccc(CCNCc2cc3c(cc2Br)OCO3)cc1, the AC50 was 0.316 µM (active). In the case of O=C1Nc2ccc(I)cc2/C1=C/c1cc(Br)c(O)c(Br)c1, the “activity, negative = inhibition” value is reported as 5.11%. O=C1NCN(c2ccccc2)C12CCN(CCCOc1ccc(F)cc1)CC2 was tested, and the AC50 was 0.158 µM (active). With CCCCn1c(O)c(C(CC)=Nc2ccc(OC)cc2OC)c(=O)[nH]c1=O the AC50 was 12.6 µM (active). With CC(=Nc1c(C)n(C)n(-c2ccccc2)c1=O)c1c(O)n(Cc2ccccc2)c(=O)[nH]c1=O the “activity, negative = inhibition” value was -3.59%. For C[C@@H]1Cc2cc3c(cc2C(c2ccc(N)cc2)=NN1)OCO3, the AC50 was 31.6 µM (active). For Brc1c(NC2=NCCN2)ccc2nccnc12, the “activity, negative = inhibition” value was -11.4%.
